Assay outcomes (PubChem)
The list is not random: actives were taken first. Their share in the collection is about 2.3%.
CHO-K1 Ca antag – M1 antagonist counterscreen hit in parental CHO-K1 cells | inhibition, % at 3 µM | AID 602250 | actives 0.6% (n = 360,000) | ATP-induced calcium, Fluo-8 fluorescence;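 active = inhibition above a per-plate cutoff, the plate's mean sample inhibition plus 3 SD, cut at about 24% in these data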;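 note: 0% = DMSO plus EC80 ATP and 100% = DMSO alone without ATP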
M1 antag – human M1 muscarinic receptor antagonists, primary screen, CHO-K1 cells, Fluo-8 calcium fluorescence, 1536-well | CHO-K1 hM1, ACh EC80 antagonist | inhibition, % at 3 µM | actives 1.3% (n = 360,000) | AID 588852, 2011;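 active = percent inhibition above its own plate's cutoff, namely the mean of that plate's compound wells plus 3 SD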;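 note: peak over basal fluorescence ratio during 140 s after agonist addition; 0% = ACh EC80 plus DMSO and 100% = DMSO alone without agonist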
Target sequence (P11229 whole entry, looked up): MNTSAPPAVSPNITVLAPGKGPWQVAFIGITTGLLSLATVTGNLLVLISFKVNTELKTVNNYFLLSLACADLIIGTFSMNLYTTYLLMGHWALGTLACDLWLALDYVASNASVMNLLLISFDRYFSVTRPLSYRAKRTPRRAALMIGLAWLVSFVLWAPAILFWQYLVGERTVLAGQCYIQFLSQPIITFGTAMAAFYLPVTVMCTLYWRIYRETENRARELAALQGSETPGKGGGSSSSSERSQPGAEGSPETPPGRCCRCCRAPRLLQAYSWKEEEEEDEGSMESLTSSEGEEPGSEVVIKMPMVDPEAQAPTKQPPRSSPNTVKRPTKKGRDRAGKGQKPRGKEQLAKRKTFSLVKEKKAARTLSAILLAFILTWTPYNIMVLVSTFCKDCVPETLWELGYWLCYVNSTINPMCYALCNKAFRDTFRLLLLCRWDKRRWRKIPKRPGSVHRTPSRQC
M1 ag parental – counter-screen for M1 agonists: effect in parental CHO-K1 cells. actives 0.48% (n = 360,000). Fluo-8 calcium fluorescence; scaled to maximal ATP response, vehicle zero. activation, % at 3 µM. AID 602248, 2012; in the data active = activation above about 15%;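 note: untransfected CHO-K1 host cells lacking M1 receptor as counterscreen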
M1 PAM parental – nonselective calcium activators in parental CHO-K1 cells, primary screen, counter-screen for M1 PAM project, cell-based, Fluo-8 calcium fluorescence, full deck, 1536-well. ATP EC20; 0% at ATP EC20, 100% at ATP max. activation, % at 3 µM. actives 0.02% (n = 360,000). AID 602247, 2012;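 active = activation above the run cutoff, the mean activation of all test compounds plus 3 SD, cut at about 40% in these data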;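 note: peak over basal fluorescence ratio in a 140 s read after ATP addition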
M1 PAM – human M1 muscarinic receptor positive allosteric modulators, primary screen, CHO-K1 cells, Fluo-8 calcium fluorescence, 1536-well; CHO-K1 hM1, ACh EC20; 0% = ACh EC20, 100% = maximal ACh; actives 0.088% (n = 360,000); activation, % at 3 µM; Muscarinic acetylcholine receptor M1 (Homo sapiens), P11229; AID 588819, 2011; in the data active = activation above about 19%, passing the limit was not always enough
CHRM1 agonist – human M1 muscarinic receptor agonists, primary screen, Fluo-8 calcium fluorescence, CHO-K1 cells, HTS; Muscarinic acetylcholine receptor M1 (Homo sapiens), P11229; CHO-K1 hM1, agonist mode; 0% DMSO, 100% acetylcholine EC100; activation, % at 3 µM; actives 0.33% (n = 360,000);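 active = activation above the run's mean compound activation plus 3 SD, cut at about 16% in these data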;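 note: peak over basal fluorescence ratio within a 140 s kinetic read after compound addition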
Starred values were filed as active, the others as inactive; . = no result given.

SMILES	CHO-K1 Ca antag	M1 antag	M1 ag parental	M1 PAM parental	M1 PAM	CHRM1 agonist
CCOC(=O)c1cc(C#N)c(SC)nc1C	-14	-13	1	21	9	-3
C/C(Cn1nc([N+](=O)[O-])cc1C)=N\NC(=O)c1ccc(O)cc1O	-24	-9	2	23	7	-5
CCC1CCCCN1S(=O)(=O)c1ccc(NC(=O)c2ccncc2)cc1 (stereo not given)	12	34*	16*	-14	-13	4
O=C(NC1CCCC1)C1CCN(C(=O)NCc2ccccc2)CC1	-10	-6	1	16	11	-3
O=C(OCc1ccccc1F)c1cnc(Cl)c(Cl)c1	-13	-6	0	-4	9	-4
COc1cccc(C(c2nnnn2C2CCCC2)N2CCN(C/C=C/c3ccccc3)CC2)c1OC (stereo not given)	-15	54*	0	16	-25	-6
COc1cc(/C=N/NC(=O)C2COc3ccccc3O2)ccc1O (stereo not given)	15	8	2	-7	-8	-2
COc1cccc(-c2ccc(NC(=O)C3CCCN(Cc4ccco4)C3)cc2)c1 (stereo not given)	-7	-2	2	9	3	-3
CCN1CCN(S(=O)(=O)c2ccc(Cl)c(C(=O)N(C)CC(=O)Nc3c(C)cccc3C)c2)CC1	-10	-6	0	6	3	-5
CC(=O)Nc1ccc(Sc2ncccc2C(=O)Nc2ccc(OC(F)(F)F)cc2)cn1	59*	64*	53*	-10	-20	66*
Cc1cc(C)cc(NC(=O)Nc2ccc(-n3ccc(C(F)(F)F)n3)cc2)c1	14	18	3	-13	-9	-1
CCOC(=O)C1=CCN(S(=O)(=O)c2ccc(C)cc2)C1c1cccc(Cl)c1 (stereo not given)	29*	0	-1	-4	6	7
CCN(CC(=O)Nc1cc(S(=O)(=O)N2CCCCC2)ccc1Cl)Cc1ccccc1	36*	20	9	-5	-5	0
CC(=O)Nc1ccc(N(C(=O)c2ccccn2)C(C(=O)NC2CCCCC2)c2ccc(F)cc2)cc1 (stereo not given)	5	0	-1	-8	7	-1
CCNC(=O)C1(C)CCCN(C(=O)Cc2ccc(OC)c(OC)c2)C1 (stereo not given)	-6	-10	0	13	12	1
Cc1onc(-c2ccccc2)c1C(=O)NN1CCOCC1	10	-1	0	-15	3	-4
COC(=O)c1ccc(OC(=O)CCN2c3ccccc3Sc3ccccc32)cc1	1	7	1	15	-6	-4
COc1ccc(N(CC(=O)N2CCN(c3cccc(C)c3C)CC2)S(=O)(=O)c2c(C)noc2C)cc1	-3	-8	1	23	9	-2
CCCCC(CC)C1OCC(C[N+]2(C)CCOCC2)O1 (stereo not given)	-9	43*	0	14	-21	-10
OCCC1CN(Cc2cc3c(cc2Cl)OCO3)CCN1C1CCCC1 (stereo not given)	10	38*	1	0	-18	-8
COc1ccc(NCc2ccc(OC)c(Cn3ccnc3)c2)c(OC)c1	-3	34*	5	-3	-22	-9
COc1ccc(Cn2cc(CN3CC(N4CCN(C5CCN(C)CC5)CC4)CS3(=O)=O)nn2)cc1 (stereo not given)	-9	.	0	9	.	.
CCCCS/C(=C(/C#N)C(N)=O)c1cc2c([nH]1)CCCC2	7	25*	0	8	-25	-6
Cc1ccc(NC(=O)CN2C(=O)S/C(=C\c3cc(C)n(C)c3C)C2=O)cc1	-2	41*	4	-8	-24	-4
CN1CCC(N(C)C(=S)Nc2ccc(F)cc2)CC1	-4	3	0	4	4	-4
CN1CCN(S(=O)(=O)c2cccc(C(=O)NCCC3=CCCCC3)c2)CC1	9	-12	1	5	13	-6
Cn1ncc(Oc2ccc([N+](=O)[O-])cc2)c(Cl)c1=O	7	-2	15*	3	6	-3
Cc1ccc2nc(C(C)(C)C)c(Cc3cccc(Cl)c3)n2c1	4	70*	0	-10	-26	-8
CC(Sc1ccc(Cl)cc1)C(=O)N(C)CC(=O)Nc1ccc(N2CCOCC2)cc1 (stereo not given)	5	18*	2	-10	-7	-2
